In ChEMBL document CHEMBL1157539, “Thousands of chemical starting points for antimalarial lead identification” (Nature, 2010):

Columns and labels:
Assay type in all cases: functional
Plasmodium falciparum [1] = assay: GSK_TCMDC: Inhibition of Plasmodium falciparum 3D7 in whole red blood cells, using parasite LDH activity as an index of growth. Test compounds present at 2uM
Plasmodium falciparum [2] = assay: GSK_TCMDC: Inhibition of Plasmodium falciparum Dd2 in whole red blood cells, using parasite LDH activity as an index of growth. Test compounds present at 2uM
HepG2 = assay: GSK_TCMDC: Percent inhibition of human HepG2 cell line. Test compounds present at 10uM.

Row | Structure (SMILES) | Inhibition (Plasmodium falciparum [1]) [%] | Inhibition (Plasmodium falciparum [2]) [%] | Inhibition (HepG2) [%]
1 | CCn1c(-c2nonc2N)nc2c(-c3cccc(NC(=O)Nc4ccc5c(c4)CCC5)c3)ncc(OCCCN)c21.O=C(O)C(F)(F)F | 99 | 94 | 26
2 | Cc1noc(C)c1-c1ccc(C(=C2CCCCCC2)c2ccc(O)cc2)cc1 | 100 | 96 | 0
3 | CN(C)Cc1ccc(-c2cc3ncnc(Nc4ccc(OCc5cccc(F)c5)c(Cl)c4)c3s2)[nH]1 | 99 | 87 | 53
4 | COc1ccc2[nH]c(C)cc(=NN=Cc3ccncc3)c2c1 | 100 | 68 | 6
5 | COc1ccc(C=C2SC(=O)N=C2Nc2ccccc2)c(OC)c1 | 91 | 89 | 51
6 | COc1ccc(CN2CCCN(Cc3cccc(C(=O)Nc4ccc(C(C)(C)C)cc4)c3)CC2)cc1.O=C(O)C(F)(F)F | 98 | 3 | 46
7 | Fc1ccc(C=NN=c2cc[nH]c3ccccc23)cc1 | 100 | 100 | 21
8 | Cc1ccccc1C1CCN(C2CCC(NC(=O)c3cc4cc(Cl)ccc4o3)CC2)CC1 (configuration not stated) | 89 | 30 | 22
9 | Fc1cccc(COc2ccc(Nc3ncnc4sc(C#C[C@H]5CC[C@H](CNCC(F)(F)F)N5)cc34)cc2Cl)c1 | 100 | 51 | 10
10 | COC(=O)c1ccc(CCCNCC(O)c2cccc(C(F)(F)F)c2)cc1 (configuration not stated) | 97 | 88 | 0
11 | CC1CCN(c2nc(C(=O)Nc3ccc(F)cc3C(F)(F)F)c(C(C)C)s2)CC1.O=C(O)C(F)(F)F | 100 | 66 | 5
12 | COc1ccc(-c2cccc(NC(=O)c3cccs3)c2)cc1CN1CCCN(C)CC1.O=C(O)C(F)(F)F | 100 | 30 | 17
13 | O=[N+]([O-])c1ccc(Nc2nc(NCc3ccccc3)nc(N/N=C/c3ccccc3[N+](=O)[O-])n2)cc1 | 100 | 99 | 18
14 | O=C(N[C@@H](Cc1ccccc1)C(=O)O)c1cc(-c2ccc(F)cc2)no1.O=C(N[C@@H](Cc1ccccc1)C(=O)O)c1conc1-c1ccc(F)cc1 | 96 | 49 | 0
15 | Cc1cccc2nc(-c3ccc(-c4ccc(NC(=O)CN5CCN(C)CC5)cc4)s3)[nH]c12 | 95 | 86 | 56
16 | O=C(NCCCCN1CCN(c2ccc3c(c2)CCC3)CC1)c1ccc(NC(=O)c2ccc(Cl)cc2)cc1 | 98 | 35 | 38
17 | O=C(Nc1ccc(OC2CCN(Cc3ccsc3)C2)c(Cl)c1)c1ccc2ncccc2c1.O=C(O)C(F)(F)F (configuration not stated) | 88 | 10 | 84

Row | Structure (SMILES) | Inhibition (Plasmodium falciparum [1]) [%] | Inhibition (Plasmodium falciparum [2]) [%] | Inhibition (HepG2) [%]
18 | O=C(Nc1cccc(CN2CCN(Cc3cccc(O)c3)CC2)c1)c1cc2ccccc2s1.O=C(O)C(F)(F)F | 86 | 54 | 13
19 | O=C(/C=C/c1ccc(Cl)c(Cl)c1)N1CCC(CCN2CCC(c3c[nH]c4ccccc34)CC2)CC1 | 100 | 44 | 56
20 | O=C(O)C(F)(F)F.c1cncc(CCNCc2ccc(-c3cccc(-c4nc5ccccc5[nH]4)c3)cc2)c1 | 100 | 99 | 39
21 | CCn1ncc(Cl)c1CN(C)S(=O)(=O)c1ccc(Br)cc1 | 90 | 70 | 9
22 | CC(=O)Nc1cccc(-c2cnc(N)c3cc(-c4ccc5c(c4)OCO5)ccc23)c1 | 99 | 93 | 100
23 | CCNc1cc(C(=O)N[C@@H](Cc2ccccc2)[C@H](O)CNC(CC)c2cccc(Cl)c2)cc(N2CCCCS2(=O)=O)c1.Cl (some centres not stated) | 100 | 98 | 12
24 | COc1cc2nc(N3CCC(CNC(=O)c4ccc(OC(F)(F)F)cc4)CC3)nc(N)c2cc1OC.O=C(O)C(F)(F)F | 100 | 98 | 16
25 | O=C(Nc1ccc(-c2ccc(-c3nc4cc(C(F)(F)F)ccc4[nH]3)cc2)cc1)Nc1ccc(F)c(F)c1F | 99 | 100 | 39
26 | CCC(CN1C(=O)C(c2ccccc2)(c2ccccc2)N=C1N)c1ccccc1.O=CO (configuration not stated) | 98 | 98 | 11
27 | CCn1c(C=Cc2cc(Br)ccc2O)nc2ccccc2c1=O | 95 | 95 | 6
28 | Cc1cc(-c2nc3cncc(-c4cccc(CN5CCCC5Cc5cccnc5)c4)c3n2C)nn1C.O=C(O)C(F)(F)F (configuration not stated) | 83 | 73 | 0
29 | Br.CCCc1cccc(C)c1OCCCON1C(=N)N=C(N)NC1(C)C | 95 | 96 | 57
30 | Cc1ccc(CNC(=O)[C@H](CCCN)Nc2nc(Nc3ccccc3)ncc2C)cc1.O=C(O)C(F)(F)F | 97 | 0 | 0
31 | Fc1ccc2[nH]c(-c3cccc(-c4ccc(CNCc5ccccc5)cc4)c3)nc2c1.O=C(O)C(F)(F)F | 100 | 89 | 27
32 | N#Cc1cccc(C(=O)Nc2ccc(-c3ccc(CN4CCCC4)cc3)cc2)c1.O=C(O)C(F)(F)F | 92 | 32 | 38
33 | O=C(Nc1cccc(CN2CCCN(Cc3cccc(O)c3)CC2)c1)c1ccc(Cl)c(Cl)c1.O=C(O)C(F)(F)F | 100 | 79 | 25
34 | O=C(NCC1CCC1)c1cnc(Nc2cccc(Cl)c2)nc1N1CCC1 | 98 | 75 | 21
